Hits are enriched below; roughly 18% of the tested compounds scored in any of these assays.
TGFb SMAD3 inh: qHTS for Inhibitors of TGF-b; HepG2 CAGA-GFP TGF-b/SMAD3 reporter, GFP fluorescence, 18 h; TGF-beta stimulated, 500 pg/mL final; Potency, µM (top dose mostly 46.1 µM), most hits filed as inhibitors; 410,000 tested, 1.2% active; also: nearly all actives have a fitted effect of over 65% in size
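HEPG2 CAGA-GFP, 1000 cells/well; 2 h settle, 37 C; cpd via pin tool; TGF-b 500 pg/mL final; 18 h, 37 C; GFP imaging ex488/em500-530; %Activity normalised to -TGF-b and +DMSO controls; CRC fit, curve class.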
TDP1 block: qHTS Assay for Inhibitors of Tyrosyl-DNA Phosphodiesterase (TDP1) | recombinant TDP1, AlphaScreen DNA substrate cleavage | Potency, µM (top dose mostly 130 µM), actives largely listed as inhibitors | 350,000 tested, 0.28% active; also: nearly all actives have a fitted effect of over 40% in size
Target sequence (Q9NUW8 whole entry, looked up): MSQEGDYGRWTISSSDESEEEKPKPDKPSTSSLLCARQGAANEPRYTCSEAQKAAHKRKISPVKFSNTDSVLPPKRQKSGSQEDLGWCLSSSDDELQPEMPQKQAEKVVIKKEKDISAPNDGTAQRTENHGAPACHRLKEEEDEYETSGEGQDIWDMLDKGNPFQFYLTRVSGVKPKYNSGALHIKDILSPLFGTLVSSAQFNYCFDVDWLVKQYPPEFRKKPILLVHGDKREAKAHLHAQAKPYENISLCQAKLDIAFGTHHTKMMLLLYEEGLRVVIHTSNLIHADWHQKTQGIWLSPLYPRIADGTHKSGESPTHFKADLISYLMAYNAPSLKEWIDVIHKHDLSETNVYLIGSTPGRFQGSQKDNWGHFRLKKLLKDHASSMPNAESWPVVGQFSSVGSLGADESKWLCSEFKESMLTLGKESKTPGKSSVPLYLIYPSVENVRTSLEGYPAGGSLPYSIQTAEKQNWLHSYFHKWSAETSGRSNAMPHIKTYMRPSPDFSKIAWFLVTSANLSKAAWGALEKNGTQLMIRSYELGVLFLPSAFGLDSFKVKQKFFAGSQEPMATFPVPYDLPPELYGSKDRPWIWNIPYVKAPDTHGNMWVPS
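Recombinant human Tdp1 (E. coli-expressed, 1 nM final) preincubated with compounds 15 min at room temperature, then 5'-biotin/3'-phosphotyrosine-FITC DNA substrate (15 nM final) added for 5 min. AlphaScreen beads (10 ug/ml final) added 10 min; cleavage lowers signal.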
IL-1B inflam inh: qHTS for Inhibitors of Inflammasome Signaling: IL-1-beta AlphaLISA Primary Screen; THP-1 LPS/ATP IL-1B secretion, AlphaLISA, 16 h; hits give low values; activity change, % at 57.5 µM; 360,000 tested, 4.7% active; AID 743279, 2014; in the data active = activity change below about -50%; inconclusive = mostly about -30% to -49%
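Secreted IL-1B measured by AlphaLISA bead assay after 16 h compound exposure of THP-1 cells; compounds (final up to 57.5 uM) added 1 h before LPS (250 ng/mL) and ATP (1.25 mM) stimulation; lower signal means less secretion.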
DT40 TDP1 CPT: qHTS for Inhibitors of human tyrosyl-DNA phosphodiesterase 1 (TDP1): qHTS in cells in presence of CPT; Potency, µM (doses to about 46.2 µM), usual class: inhibitors; 420,000 tested, 12% active; chicken DT40 Tdp1-/-;hTDP1 cells + 20 nM CPT, ATP luminescence, 48 h; also: nearly all actives have a fitted effect of over 55% in size
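Chicken DT40 Tdp1-/- cells complemented with human TDP1, 400 cells/well, exposed to compounds plus 20 nM camptothecin for at least 48 h at 37 C; viability read as ATP content by CellTiter-Glo luminescence.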
DT40 TDP1 no CPT: qHTS for Inhibitors of human tyrosyl-DNA phosphodiesterase 1 (TDP1): qHTS in cells in absence of CPT. DT40 Tdp1-/- hTDP1 cells, no CPT, ATP luminescence, 48 h. Potency, µM (top dose mostly 46.2 µM), usual class: inhibitors. 420,000 tested, 15% active. AID 686978, 2013; also: nearly all actives have a fitted effect of over 55% in size
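A cellular qHTS used chicken DT40 cells lacking endogenous Tdp1 but carrying stably transfected human TDP1. Compounds were applied without camptothecin, and cell growth kinetics were judged by ATP-dependent luminescence after ≥48 hr.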
HepG2 tox-1: qHTS for Inhibitors of TGF-b: Cytotox Counterscreen; Potency, µM (doses to about 46.1 µM), most hits filed as cytotoxic; 410,000 tested, 0.76% active; AID 588856, 2011; HepG2 CAGA-GFP viability, ATP luminescence, 18 h
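CellTiter-Glo luminescence gave cytotoxicity after 18 hours at 37 degrees C. The cells were HepG2 CAGA-GFP in 1% FBS DMEM, stimulated with 500 pg/mL TGF-beta after compound addition. %Activity was normalised to no-cell wells (complete cell-killing) and DMSO (no toxicity), and curves were fitted and classified.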
TGFb confirm: qHTS for Inhibitors of TGF-b: Confirmation of Cherry Picks; AID 720534, 2013; 1,600 tested, 63% active; shares compounds with TGFb SMAD3 inh; Potency, µM (series often up to 46.1 µM), actives largely listed as inhibitors; HepG2 CAGA-GFP TGF-b reporter, GFP fluorescence, 18 h; cells stimulated with TGF-beta, 500 pg/mL; also: nearly all actives have a fitted effect of over 65% in size
HepG2 tox-2: qHTS for Inhibitors of TGF-b: Cytotox Counterscreen for Cherry Picks; shares compounds with TGFb SMAD3 inh; HepG2 CAGA-GFP viability, ATP luminescence, 18 h; cells stimulated with TGF-beta, 500 pg/mL; Potency, µM (top dose mostly 46.1 µM), actives largely listed as inhibitors; 1,600 tested, 27% active; also: nearly all actives have a fitted effect of over 70% in size
CCL64 TGFb inh: qHTS for Inhibitors of TGF-b: CCL64 Cells Orthogonal Assay for Cherry Picks | Potency, µM (highest dose often 46.1 µM), usual class: inhibitors | 1,600 tested, 41% active | shares compounds with TGFb SMAD3 inh | CCL64 CAGA-GFP reporter, TGF-b stimulated, GFP fluorescence, 18 h; also: nearly all actives have a fitted effect of over 65% in size
TGFb COP inh: qHTS for Inhibitors of TGF-b: Hit Validation in HepG2 Cells using COP promoter; shares compounds with TGFb SMAD3 inh; HepG2 COP-GFP TGF-b reporter, GFP fluorescence, 18 h; cells stimulated by added recombinant TGF-beta; Potency, µM (highest dose often 46.1 µM), most hits filed as inhibitors; 1,600 tested, 3% active; AID 720537, 2013; also: nearly all actives have a fitted effect of over 70% in size
Of the large screens only hits and unclear results are named; the others gave an inactive call (follow-up assays come after a bar, where shown); ! = repeats disagree. Unless noted, calls follow the shape of the dose curve; as a rule, active = well fitted curve in the direction sought with a large enough effect; inconclusive = small, poorly fitted or top-dose-only effect, or another doubt; inactive = no such curve, though single readings can be large; an effect the other way counts as inactive or inconclusive.

CCCCCCCCN1C(=O)[C@H](CC(=O)N2CCN(C(=O)c3ccco3)CC2)C[C@@]2(C(=O)OCC)CCCC=C12	DT40 TDP1 CPT inconclusive, DT40 TDP1 no CPT inconclusive (no result: TGFb SMAD3 inh, TDP1 block, HepG2 tox-1)
Nc1ncc(Br)cc1S(=O)(=O)NCCc1ccccc1	none
O=C(Nc1cc(S(=O)(=O)N2CCCCC2)ccc1O)c1ccccc1NS(=O)(=O)c1ccc(F)cc1	TGFb SMAD3 inh 18µM, IL-1B inflam inh -56! | TGFb confirm 16µM | HepG2 tox-2 inconclusive | CCL64 TGFb inh inconclusive | TGFb COP inh inactive
Cc1ccc(S(=O)(=O)N2CCN(C(=O)COC(=O)COc3ccccc3C(C)C)CC2)c(C)c1	none (no result: TDP1 block)
COc1ccc(OC)c(CNS(=O)(=O)c2cc(-c3cc(C)no3)ccc2OC)c1	none
Cc1ccc(S(=O)(=O)Nc2ccccc2C(=O)Nc2nc(-c3ccc(F)cc3)cs2)cc1	TGFb SMAD3 inh 5.6µM, DT40 TDP1 CPT 3.3µM, DT40 TDP1 no CPT 2.6µM | TGFb confirm 5.2µM | HepG2 tox-2 5.8µM | CCL64 TGFb inh 5.2µM | TGFb COP inh inactive
COc1ccc(-c2csc(NC(=O)c3ccccc3NS(=O)(=O)c3ccc(F)c(F)c3)n2)cc1	TGFb SMAD3 inh 1.8µM, IL-1B inflam inh -68, DT40 TDP1 CPT 2.3µM, DT40 TDP1 no CPT 2.6µM | TGFb confirm 2.3µM | HepG2 tox-2 1.5µM | CCL64 TGFb inh 1.8µM | TGFb COP inh inactive
CC1CS(=O)(=O)CCN1N=Cc1ccc([N+](=O)[O-])o1 (centres undefined)	DT40 TDP1 CPT inconclusive, DT40 TDP1 no CPT inconclusive (no result: TDP1 block)
OC(c1cc(-c2ccc(C(F)(F)F)cc2)nc(C(F)(F)F)c1)C1CCCCN1 (centres undefined)	TGFb SMAD3 inh 2.8µM, IL-1B inflam inh -104, DT40 TDP1 CPT 1.6µM, DT40 TDP1 no CPT 6.5µM | TGFb confirm 6.5µM | HepG2 tox-2 23µM | CCL64 TGFb inh 23µM | TGFb COP inh inconclusive
COc1ccc(-c2c(C(F)(F)F)[nH]n3c(=O)cc(-c4ccccc4)nc23)cc1	TGFb SMAD3 inh inconclusive, DT40 TDP1 CPT inconclusive, DT40 TDP1 no CPT inconclusive (no result: TDP1 block, IL-1B inflam inh) | TGFb confirm 16µM | HepG2 tox-2 16µM | CCL64 TGFb inh 8.2µM | TGFb COP inh inactive
COc1ccc(NC(=O)c2cnc(SC)nc2C)c(OC)c1	IL-1B inflam inh inconclusive (no result: TDP1 block)
CC(=O)Nc1ccc(S(=O)(=O)N2CCN(Cc3nc4sc(C)c(C)c4c(=O)[nH]3)CC2)cc1	TGFb SMAD3 inh inconclusive | TGFb confirm inactive | HepG2 tox-2 inactive | CCL64 TGFb inh inactive | TGFb COP inh inactive

Assay outcomes as filed in PubChem BioAssay.
